# Measured values: PMC11062922 (Nature Chemical Biology, 2023)
# Read-outs that look alike come from different tables or passages of the source.
# How the values were obtained:
# Design in all cases: species or system human, MV4-11 + K-562 + COLO205 + SK-N-BE2 + OVCAR-8
# [1] = tested on: CLK1; conditions: read-out: apparent Kd, compound concentrations: 100 nM and 1000 nM (sheet 'Samples'), n = 1
# [2] = tested on: CLK4; conditions: read-out: apparent Kd, compound concentrations: 100 nM and 1000 nM (sheet 'Samples'), n = 1
# [3] = tested on: FER; conditions: read-out: apparent Kd; compound concentrations: 100 nM and 1000 nM (sheet 'Samples'), CATDS: 0.191525182518377; n = 1
# [4] = tested on: FES; conditions: read-out: apparent Kd; compound concentrations: 100 nM and 1000 nM (sheet 'Samples'), CATDS: 0.141762780842772; n = 1
# [5] = tested on: IGF1R; conditions: read-out: apparent Kd; compound concentrations: 100 nM and 1000 nM (sheet 'Samples'), CATDS: 0.28711469302714299; n = 1
# [6] = tested on: INSR; conditions: read-out: apparent Kd; compound concentrations: 100 nM and 1000 nM (sheet 'Samples'), CATDS: 0.56670438264140999; n = 1
# [7] = tested on: PLK1; conditions: read-out: apparent Kd; compound concentrations: 100 nM and 1000 nM (sheet 'Samples'), CATDS: 8.4906950641747497E-2; n = 1
# [8] = tested on: PTK2; conditions: read-out: apparent Kd; compound concentrations: 100 nM and 1000 nM (sheet 'Samples'), CATDS: 8.5472412677607995E-2; n = 1
# [9] = tested on: CSNK1D; conditions: read-out: apparent Kd, n = 1
# [10] = tested on: CSNK1E; conditions: read-out: apparent Kd, n = 1
# [11] = tested on: DYRK1A; conditions: read-out: apparent Kd; compound concentrations: 100 nM and 1000 nM (sheet 'Samples'), CATDS: 0.124378507371426; n = 1
# [12] = tested on: LATS1; conditions: read-out: apparent Kd; compound concentrations: 100 nM and 1000 nM (sheet 'Samples'), CATDS: 0.13446121771830499; n = 1
# [13] = tested on: NNT; conditions: read-out: apparent Kd; compound concentrations: 100 nM and 1000 nM (sheet 'Samples'), CATDS: 0.14488734368084999; n = 1
# [14] = tested on: PKN2; conditions: read-out: apparent Kd; compound concentrations: 100 nM and 1000 nM (sheet 'Samples'), CATDS: 0.15546286258013101; n = 1
# [15] = tested on: RPS6KB1; conditions: read-out: apparent Kd; compound concentrations: 100 nM and 1000 nM (sheet 'Samples'), CATDS: 0.17749177686381501; n = 1
# [16] = tested on: MAPK14; conditions: read-out: apparent Kd, n = 1
# [17] = tested on: MAPKAPK2; conditions: read-out: apparent Kd, n = 1
# [18] = tested on: CSNK1A1; conditions: read-out: apparent Kd, n = 1
# [19] = tested on: MAPK10; conditions: read-out: apparent Kd; compound concentrations: 100 nM and 1000 nM (sheet 'Samples'), CATDS: 9.5737343662475993E-2; n = 1
# [20] = tested on: MAPK9; conditions: read-out: apparent Kd, n = 1
# [21] = tested on: NLK; conditions: read-out: apparent Kd, n = 1
# [22] = tested on: PIP4K2C; conditions: read-out: apparent Kd; compound concentrations: 100 nM and 1000 nM (sheet 'Samples'), CATDS: 7.4110853975201799E-2; n = 1
# [23] = tested on: MAPK11; conditions: read-out: apparent Kd; compound concentrations:100 nM and 1000 nM (sheet 'Samples'); n = 1
# [24] = tested on: PKN3; conditions: read-out: apparent Kd; compound concentrations:100 nM and 1000 nM (sheet 'Samples'); n = 1
# [25] = tested on: GAK; conditions: read-out: apparent Kd; compound concentrations: 100 nM and 1000 nM (sheet 'Samples'), CATDS: 0.13551111713290001; n = 1
# [26] = tested on: MAPK8; conditions: read-out: apparent Kd; compound concentrations: 100 nM and 1000 nM (sheet 'Samples'), CATDS: 0.168882234188796; n = 1
# [27] = tested on: TTK; conditions: read-out: apparent Kd; compound concentrations: 100 nM and 1000 nM (sheet 'Samples'), CATDS: 0.53372982121950996; n = 1
# [28] = compound concentrations:100 nM and 1000 nM (sheet 'Samples')
smiles,measurement,setting,value
COc1cc2c(cc1Nc1nc(Nc3ccsc3C(N)=O)c3cc[nH]c3n1)N(C(=O)CN(C)C)CCC2 [GSK2110236A],potency estimated from few doses,[1]; CATDS: 8.2490921109223694E-2,1090 nM
same,potency estimated from few doses,[2]; CATDS: 9.1933960168397902E-2,641 nM
same,potency estimated from few doses,[3],44.5 nM
same,potency estimated from few doses,[4],115 nM
same,potency estimated from few doses,[5],16.3 nM
same,potency estimated from few doses,[6],4.73 nM
same,potency estimated from few doses,[7],940 nM
same,potency estimated from few doses,[8],909 nM
CCc1nccc2c1nc(-c1nonc1N)n2CC [SB-751148],potency estimated from few doses,"[9]; compound concentrations: 100 nM and 1000 nM (sheet 'Samples'), CATDS: 0.159181013373493",1090 nM
same,potency estimated from few doses,"[10]; compound concentrations: 100 nM and 1000 nM (sheet 'Samples'), CATDS: 0.120883925571631",1960 nM
same,potency estimated from few doses,[11],1830 nM
same,potency estimated from few doses,[12],1530 nM
same,potency estimated from few doses,[13],1310 nM
same,potency estimated from few doses,[14],1140 nM
same,potency estimated from few doses,[15],902 nM
N#Cc1ccc(Oc2nccc(-c3c(-c4ccc(F)cc4)ncn3C3CCNCC3)n2)cc1 [SB-242721],potency estimated from few doses,[9]; [28],710 nM
same,potency estimated from few doses,[10]; [28],1740 nM
same,potency estimated from few doses,[16]; [28],844 nM
same,potency estimated from few doses,[17]; [28],496 nM
CN1CCC(n2cnc(-c3ccc(F)cc3)c2-c2ccnc(NC3CCNCC3)n2)CC1 [SB-229482],potency estimated from few doses,"[18]; compound concentrations: 100 nM and 1000 nM (sheet 'Samples'), CATDS: 7.6615483507767895E-2",1760 nM
same,potency estimated from few doses,"[9]; compound concentrations: 100 nM and 1000 nM (sheet 'Samples'), CATDS: 0.231386526780439",127 nM
same,potency estimated from few doses,"[10]; compound concentrations: 100 nM and 1000 nM (sheet 'Samples'), CATDS: 0.20184204641009601",159 nM
same,potency estimated from few doses,[19],810 nM
same,potency estimated from few doses,"[16]; compound concentrations: 100 nM and 1000 nM (sheet 'Samples'), CATDS: 0.239197237832417",121 nM
same,potency estimated from few doses,"[20]; compound concentrations: 100 nM and 1000 nM (sheet 'Samples'), CATDS: 0.10171878103733301",682 nM
same,potency estimated from few doses,"[17]; compound concentrations: 100 nM and 1000 nM (sheet 'Samples'), CATDS: 0.108564299414966",573 nM
same,potency estimated from few doses,"[21]; compound concentrations: 100 nM and 1000 nM (sheet 'Samples'), CATDS: 8.6878607565958693E-2",1100 nM
same,potency estimated from few doses,[22],2040 nM
Fc1ccc(-c2ncn(C3CCNCC3)c2-c2ccnc(Oc3ccccc3)n2)cc1 [SB-239272],potency estimated from few doses,[18]; [28],1380 nM
same,potency estimated from few doses,[9]; [28],88.7 nM
same,potency estimated from few doses,[10]; [28],191 nM
same,potency estimated from few doses,[23],45.4 nM
same,potency estimated from few doses,[16]; [28],12.5 nM
same,potency estimated from few doses,[20]; [28],1110 nM
same,potency estimated from few doses,[21]; [28],1500 nM
same,potency estimated from few doses,[24],2090 nM
CNc1nc(Nc2ccc(C(=O)N3CCOCC3)cc2OC)nc2[nH]cc(Cl)c12 [JH-II-127],potency estimated from few doses,[1]; CATDS: 0.13184639507044499,1090 nM
same,potency estimated from few doses,[2]; CATDS: 0.153440234991533,722 nM
same,potency estimated from few doses,[25],1000 nM
same,potency estimated from few doses,[26],575 nM
same,potency estimated from few doses,"[20]; compound concentrations: 100 nM and 1000 nM (sheet 'Samples'), CATDS: 0.14872410543912701",781 nM
same,potency estimated from few doses,[27],76.1 nM
